Test results published in PubChem BioAssay (Tox21).
Several values for one entry are separate records, joined by “and”; a condition that tells them apart may be missing. Equal values may be shown once. Inconclusive results are not listed. A call without a number means that no potency is given here. More than one record can exist for a structure, and the calls need not agree. Activity calls are given as the source filed them. Unless noted, calls follow the shape of the dose curve; as a rule, active = well fitted curve in the direction sought with a large enough effect in the repeat runs; inconclusive = weak or mixed curves; inactive = no such curve, though single readings can be large; an effect the other way counts as inactive or inconclusive.

How the values were obtained:
[1] = qHTS assay to identify small molecule agonists of the RXR signaling pathway - cell viability counter screen (AID 1159529); also: nearly all actives have a fitted effect of over 50% in size; also: potency is read from the fitted curve at half-maximal effect
Procedure, shortened: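 Compounds dissolved in DMSO were pinned onto HEK 293T cells carrying a beta-lactamase reporter under RXR-alpha control and incubated 16 hr. Cytotoxicity was then quantified by CellTiter-Glo luminescence.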

[2] = qHTS assay to identify small molecule antagonists of the retinoid acid receptor (RAR) signaling pathway - cell viability counter screen (AID 1159551); also: nearly all actives have a fitted effect of over 35% in size
Procedure, shortened: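 Viability of C3RL4 cells is quantified from ATP by luminescence after 6 h treatment at 37 C with compounds and 1 uM retinol.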

[3] = qHTS assay to identify small molecule antagonists of the retinoic acid receptor (RAR) signaling pathway (AID 1159552; also: nearly all actives have a fitted effect of over 50% in size; also: potency is read from the fitted curve at half-maximal effect)
Procedure, shortened: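 Test chemicals and DMSO controls were pin-transferred onto C3RL4 cells a day after seeding; retinol (1 uM final) followed at once. Luminescent reporter output was quantified after 6 hr of co-incubation and 30 min with detection reagent.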

[4] = qHTS assay to identify small molecule agonists of the retinoic acid receptor (RAR) signaling pathway (AID 1159553); details: C3RL4 RARE luciferase reporter, agonist, 6 h; activation: at 73.3 µM (top of the series) unless noted; also: potency is read from the fitted curve at half-maximal effect
Procedure, shortened: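 Compounds dissolved in DMSO were pinned onto C3RL4 cells seeded the previous day, and plates were held 6 hr at 37 C. RARE-driven luciferase output was then read by luminescence.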

[5] = qHTS assay to identify small molecule antagonists of the estrogen related receptor (ERR) signaling pathway from Tox21 library - cell viability counter screen (AID 1224834); also: nearly all actives have a fitted effect of over 30% in size; also: potency is read from the fitted curve at half-maximal effect
Procedure, shortened: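 In this quantitative HTS format, ERR cells receive compounds in DMSO and are incubated for 17.5 h at 37 C. Live-cell protease activity is then detected with CellTiter-Fluor.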

[6] = target: Luciferin 4-monooxygenase (Photinus pyralis) (UniProt P08659); assay: qHTS assay to identify small molecule inhibitors of firefly luciferase (AID 1224835); also: nearly all actives have a fitted effect of over 25% in size; also: potency is read from the fitted curve at half-maximal effect
Procedure, shortened: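 Biochemical qHTS: compounds run as interplate titrations against purified firefly enzyme, with D-luciferin and ATP each at its KM concentration. Light output recorded by CCD imaging.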

[7] = qHTS assay to identify small molecule agonists of the constitutive androstane receptor (CAR) signaling pathway - cell viability counter screen (AID 1224836); also: nearly all actives have a fitted effect of over 45% in size; also: potency is read from the fitted curve at half-maximal effect
Procedure, shortened: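 23 h treatment, 37 C, 5% CO2. Cell line: HepG2 stably expressing hCAR with a CYP2B6-2.2kb construct. Co-treatment: PK11195, 0.75 uM final. Read-out: CellTiter-Fluor fluorescence intensity.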

[8] = qHTS assay to identify small molecule antagonists of the constitutive androstane receptor (CAR) signaling pathway - cell viability counter screen (AID 1224837); also: nearly all actives have a fitted effect of over 45% in size; also: potency is read from the fitted curve at half-maximal effect
Procedure, shortened: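 In quantitative HTS format, compounds at 15 concentrations were applied to HepG2 cells double-transfected with hCAR and CYP2B6-2.2kb under 50 nM CITCO stimulation; live-cell protease activity was read after 23 hr via CellTiter-Fluor.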

[9] = qHTS assay to identify small molecule antagonists of the estrogen related receptor signaling pathway with the pleiotropic PPARgamma coactivator (PGC) from Tox21 10K library - cell viability counter screen (AID 1224840; active = well fitted cell-killing curve with a large enough effect in the repeat runs, not every such curve was filed as active; also: nearly all actives have a fitted effect of over 40% in size)
Procedure, shortened: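 Viability counter screen, PGC/ERR cells: 17.5 h compound exposure at 37 C, CellTiter-Fluor fluorescence endpoint.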

[10] = qHTS assay to identify small molecule antagonists of the estrogen related receptor signaling pathway with the pleiotropic PPARgamma coactivator (PGC) from Tox21 10K library (AID 1224841; call rule not given here; also: actives are mostly falling curves and most rising ones were filed inactive; nearly all actives have a fitted effect of over 50% in size; also: potency is read from the fitted curve at half-maximal effect)
Procedure, shortened: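 In the PGC/ERR line, DMSO solutions of test chemicals are pin-delivered to 2,000 cells/well six hours after dispensing. Following eighteen hours' incubation, One-Glo reagent is added and luminescence recorded.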

[11] = qHTS assay to identify small molecule agonists of the estrogen related receptor signaling pathway with the pleiotropic PPARgamma coactivator (PGC) from Tox21 10K library (AID 1224842); also: nearly all actives have a fitted effect of over 15% in size
Procedure, shortened: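 PGC/ERR reporter cell line, 2,000 cells per well, incubated 6 h at 37 C before 23 nL compound in DMSO was added. After 18 h at 37 C, One-Glo luminescence read following 30 min at room temperature.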

[12] = target: Thyrotropin receptor (Homo sapiens) (UniProt P16473); assay: qHTS assay to identify small molecule agonists of the thyroid stimulating hormone receptor (TSHR) signaling pathway (AID 1224843; calls by dose curve; also: nearly all actives have a fitted effect of over 45% in size; also: potency is read from the fitted curve at half-maximal effect)
Procedure, shortened: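 HEK293/TSHR, 800 cells/well; cpd 30 min RT; add cAMP-d2 + anti-cAMP-cryptate, 1 h RT; fluorescence read on plate reader. 15-pt titration, n=3.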

[13] = target: Nuclear receptor subfamily 1 group I member 3 (Homo sapiens) (UniProt Q14994); assay: qHTS assay to identify small molecule antagonists of the constitutive androstane receptor (CAR) signaling pathway (AID 1224838); also: nearly all actives have a fitted effect of over 40% in size; also: potency is read from the fitted curve at half-maximal effect
Procedure, shortened: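 CITCO-stimulated (50 nM final) HepG2 cells stably transfected with hCAR and CYP2B6-2.2kb luciferase were exposed to compounds at 15 concentrations for 24 h at 37 C/5% CO2. A luciferase reagent was added and luminescence recorded after 30 min.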

[14] = target: Nuclear receptor subfamily 1 group I member 3 (Homo sapiens) (UniProt Q14994); assay: qHTS assay to identify small molecule agonists of the constitutive androstane receptor (CAR) signaling pathway (AID 1224839); also: nearly all actives have a fitted effect of over 15% in size; also: potency is read from the fitted curve at half-maximal effect;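 as to activation: HepG2 cells stably carrying human CAR and a CYP2B6 luciferase reporter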
Procedure, shortened: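 Compounds tested at 15 concentrations on HepG2 cells stably harbouring hCAR and CYP2B6-2.2kb reporter constructs, co-treated with PK11195 (0.75 uM final), 24 h at 37 C; luminescent reporter signal quantified.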

[15] = qHTS assay to identify small molecule antagonists of the estrogen related receptor (ERR) signaling pathway - cell viability counter screen (AID 1224818)
Procedure, shortened: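 Cytotoxicity check run alongside the ERR antagonist screen: cells exposed to test compounds 17.5 h at 37 C, viability taken as CellTiter-Fluor fluorescence intensity.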

[16] = qHTS assay to identify small molecule antagonists of the estrogen related receptor signaling pathway with the pleiotropic PPARgamma coactivator (PGC) cell viability counter screen (AID 1224822)
Procedure, shortened: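 Viable cell signal (CellTiter-Fluor, 30 min, 37 C/5% CO2) was measured in PGC/ERR cells after a 17.5 h compound incubation.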

[17] = qHTS assay to identify small molecule antagonists of the estrogen related receptor (ERR) signaling pathway (AID 1224819;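 also: luminescence from an ERR-driven luciferase reporter measured with One-Glo reagent; nearly all actives have a fitted effect of over 50% in size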)
Procedure, shortened: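 ERR reporter cells were plated at 2,000 cells/well and left 6 h at 37 C/5% CO2 before pin-tool transfer of compounds in DMSO. After 18 h at 37 C, One-Glo was added and luminescence was read 30 min later at room temperature.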

[18] = qHTS assay to identify small molecule agonists of the estrogen related receptor (ERR) signaling pathway (AID 1224820)
Procedure, shortened: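 Luminescence readout (One-Glo, 30 min RT) from NTP-supplied ERR cell line exposed to compounds for 18 h at 37 C. Cells seeded 2,000 per well and pre-incubated 6 h before pin-tool compound transfer.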

[19] = system: estrogen-related receptor alpha (ERRalpha) with PGC-1alpha coactivator, human; assay: qHTS assay to identify small molecule antagonists of the estrogen related receptor signaling pathway with the pleiotropic PPARgamma coactivator (PGC) (AID 1224821; calls by dose curve)
Procedure, shortened: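 PGC/ERR reporter cells; 6 h pre-incubation 37 C/5% CO2; pin-tool compound in DMSO, 18 h 37 C; One-Glo added, 30 min RT; luminescence read. qHTS antagonist mode.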

[20] = qHTS assay to identify small molecule agonists of the estrogen related receptor signaling pathway with the pleiotropic PPARgamma coactivator (PGC) (AID 1224823)
Procedure, shortened: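 Luminescence readout (One-Glo, 30 min RT) from PGC/ERR cell line treated 18 h at 37 C with pin-tool-delivered DMSO compound solutions; cells plated 6 h before dosing. Quantitative HTS format.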

Chain of Thyrotropin receptor (Homo sapiens) (P16473 whole entry, looked up): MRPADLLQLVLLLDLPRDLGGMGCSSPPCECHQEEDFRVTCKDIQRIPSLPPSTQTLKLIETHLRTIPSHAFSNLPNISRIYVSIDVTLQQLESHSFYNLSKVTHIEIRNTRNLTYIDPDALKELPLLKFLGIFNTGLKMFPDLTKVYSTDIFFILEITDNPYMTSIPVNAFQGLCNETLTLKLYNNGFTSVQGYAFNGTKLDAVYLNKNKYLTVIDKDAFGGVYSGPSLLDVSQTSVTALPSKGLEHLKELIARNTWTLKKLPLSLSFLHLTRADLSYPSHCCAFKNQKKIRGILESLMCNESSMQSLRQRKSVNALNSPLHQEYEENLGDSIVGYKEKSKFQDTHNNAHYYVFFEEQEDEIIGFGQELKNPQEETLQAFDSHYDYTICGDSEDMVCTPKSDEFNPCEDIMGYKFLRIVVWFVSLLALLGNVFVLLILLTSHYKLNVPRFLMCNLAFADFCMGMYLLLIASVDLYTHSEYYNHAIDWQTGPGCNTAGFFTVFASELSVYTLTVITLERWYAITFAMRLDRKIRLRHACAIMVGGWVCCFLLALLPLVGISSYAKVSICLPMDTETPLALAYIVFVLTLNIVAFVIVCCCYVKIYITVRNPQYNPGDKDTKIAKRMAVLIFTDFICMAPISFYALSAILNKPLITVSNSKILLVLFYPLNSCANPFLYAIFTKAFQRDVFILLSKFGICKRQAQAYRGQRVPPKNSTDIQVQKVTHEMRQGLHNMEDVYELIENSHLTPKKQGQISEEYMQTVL
Chain of Luciferin 4-monooxygenase (Photinus pyralis) (P08659 whole entry, looked up): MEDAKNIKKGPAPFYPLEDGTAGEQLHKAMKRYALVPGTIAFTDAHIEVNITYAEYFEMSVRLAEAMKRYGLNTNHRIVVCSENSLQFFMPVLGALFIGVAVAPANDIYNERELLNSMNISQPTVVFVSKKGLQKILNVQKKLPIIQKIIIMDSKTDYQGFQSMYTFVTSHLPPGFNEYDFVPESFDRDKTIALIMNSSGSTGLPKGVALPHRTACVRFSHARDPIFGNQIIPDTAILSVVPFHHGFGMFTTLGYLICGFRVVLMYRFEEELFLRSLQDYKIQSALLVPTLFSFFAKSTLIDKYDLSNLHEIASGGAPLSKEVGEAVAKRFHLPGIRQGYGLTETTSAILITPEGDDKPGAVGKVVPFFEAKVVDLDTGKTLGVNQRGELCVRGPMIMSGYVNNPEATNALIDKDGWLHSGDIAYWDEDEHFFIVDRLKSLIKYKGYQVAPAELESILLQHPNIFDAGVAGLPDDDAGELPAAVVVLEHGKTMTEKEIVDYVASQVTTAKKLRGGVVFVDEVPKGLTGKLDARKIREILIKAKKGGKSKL
Chain of Nuclear receptor subfamily 1 group I member 3 (Homo sapiens) (Q14994 whole entry, looked up): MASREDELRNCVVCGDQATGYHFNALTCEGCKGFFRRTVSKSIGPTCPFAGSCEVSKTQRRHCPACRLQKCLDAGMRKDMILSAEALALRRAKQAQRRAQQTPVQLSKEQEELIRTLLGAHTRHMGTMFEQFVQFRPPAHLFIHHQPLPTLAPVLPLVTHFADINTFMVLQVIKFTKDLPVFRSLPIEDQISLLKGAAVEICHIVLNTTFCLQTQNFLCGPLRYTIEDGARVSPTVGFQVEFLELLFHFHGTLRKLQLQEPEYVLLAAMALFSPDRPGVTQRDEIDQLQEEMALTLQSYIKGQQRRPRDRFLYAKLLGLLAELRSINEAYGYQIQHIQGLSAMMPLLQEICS

Row | Compound | Potency [1] | Potency [2] | Potency [3] | Potency [4] | Potency [5] | Potency [6] | Potency [7] | Potency [8] | Potency [9] | Potency [10] | Potency [11] | Potency [12] | Potency [13] | Potency [14] | outcome [15] | outcome [16] | outcome [17] | outcome [18] | outcome [19] | outcome [20]
1 | CC[C@]12CCCN3CCc4c(n(c5ccccc45)[C@@](O)(C(=O)OC)C1)[C@@H]32 | inactive | inactive | inactive | inactive | inactive | inactive | inactive | inactive | inactive | inactive | inactive |  |  |  |  |  |  |  |  | 
2 | OCCNCCO | inactive | inactive | inactive | inactive | inactive | inactive | inactive | inactive | inactive | inactive | inactive | inactive |  |  |  |  |  |  |  | 
3 | Nc1ccc2c(O)cc(S(=O)(=O)O)cc2c1 | inactive | inactive | inactive |  | 27.3 µM (active) and 30.6 µM (active) | 63.4 µM (active) and 44.8 µM (active) | 21.7 µM (active) | 19.4 µM (active) and 68.6 µM (active) |  | 15.4 µM (active) | inactive | inactive | 3.86 µM (active) and 686 nM (active) | inactive |  |  |  |  |  | 
4 | CC(C)[N+](C)(CCOC(=O)C1c2ccccc2Oc2ccccc21)C(C)C | inactive | inactive |  | inactive | inactive | inactive | inactive | inactive | inactive |  |  | inactive |  |  | inactive | inactive |  |  |  | 
5 | c1ccc2c(c1)ccc1cc3c(ccc4ccccc43)cc12 | inactive | inactive | inactive | 152 nM (active) and 215 nM (active) | inactive | 788 nM (active) and 250 nM (active) | inactive | inactive | inactive |  |  | inactive |  |  |  |  |  |  |  | 
6 | C[C@]12C=CC(=O)C=C1CC[C@H]1[C@@H]3C[C@@H](O)[C@](O)(C(=O)CO)[C@@]3(C)C[C@H](O)[C@@]12F | inactive | inactive |  |  | inactive | inactive | inactive | inactive | inactive | inactive | inactive | inactive |  |  | inactive | inactive | inactive | inactive | inactive | inactive
7 | CCCCCCOCCOCCO | inactive | inactive | inactive | inactive | inactive |  | inactive | inactive | inactive |  |  | inactive |  |  |  |  |  |  |  | 
8 | c1ccc2c(c1)ccc1ncccc12 | inactive | inactive | inactive |  | inactive | 62.8 µM (active) and 35.6 µM (active) | inactive | inactive | inactive | inactive | inactive | inactive | inactive | 54.1 µM (active) and 48.6 µM (active) |  |  |  |  |  | 
9 | O=C(O)CCCCCCCCCCCC(=O)O | inactive | inactive | inactive |  | inactive | inactive | inactive | inactive | inactive | 60.1 µM (active) and inactive | inactive | inactive |  |  |  |  |  |  |  | 
10 | C=CCNCC=C | inactive | inactive | inactive | inactive | inactive | inactive | inactive | inactive | inactive |  |  |  |  |  |  |  |  |  |  | 
11 | CC(=O)O[C@]1(C(C)=O)CC[C@H]2[C@@H]3C=C(Cl)C4=CC(=O)CC[C@]4(C)[C@H]3CC[C@@]21C | inactive | inactive |  | inactive | 61 µM (active) | inactive | inactive | inactive | inactive |  |  | inactive | inactive | inactive |  |  |  |  |  | 
12 | C[C@]12CC[C@@H]3c4ccc(O)cc4CC[C@H]3[C@@H]1CC[C@H]2O | inactive | inactive | inactive and 27.3 µM (active) | inactive |  | inactive and 39.9 µM (active) | inactive | inactive | inactive | inactive | inactive |  | inactive |  |  |  |  |  |  | 
13 | C=C1C[C@H]2[C@@H]3C=C(C)C4=CC(=O)CC[C@]4(C)[C@H]3CC[C@]2(C)[C@@]1(OC(C)=O)C(C)=O | inactive | inactive | inactive | inactive |  | inactive | inactive | inactive | inactive | 31.3 µM (active) | inactive |  | inactive | inactive |  |  |  |  |  | 
14 | C1CN(SSN2CCOCC2)CCO1 | 54.4 µM (active) | inactive | 53.9 µM (active) | inactive |  | inactive | inactive |  |  | 53.9 µM (active) | inactive | inactive |  |  |  |  |  |  |  | 
15 | C[C@]12CC[C@@H]3c4ccc(O)cc4CC[C@H]3[C@@H]1CC[C@@H]2O | inactive | inactive |  | inactive | 30.6 µM (active) and 43.3 µM (active) | 39.8 µM (active) and 79.6 µM (active) | inactive | inactive | inactive |  | inactive |  | inactive | 9.67 µM (active) and 10.9 µM (active) | inactive | inactive |  | inactive | inactive | inactive
16 | O=Cc1ccccc1C=O | inactive | inactive | 30.6 µM (active) and inactive | inactive | 54.5 µM (active) and inactive | inactive |  |  | inactive |  |  | 38.6 µM (active) and inactive |  |  |  |  |  |  |  | 
17 | CN(C)/N=N/c1nc[nH]c1C(N)=O | inactive | inactive | inactive | inactive | inactive | inactive | inactive | inactive | inactive | inactive | inactive | inactive |  |  |  |  |  |  |  | 
18 | O=C(O)COCCN1CCN(C(c2ccccc2)c2ccc(Cl)cc2)CC1 (stereo unspecified) | inactive | inactive |  |  | inactive | inactive | inactive | inactive | inactive |  |  | inactive | inactive | inactive | inactive | inactive |  |  |  | 
19 | OC[C@H]1O[C@@H]2O[C@H]3[C@H](O)[C@@H](O)[C@@H](O[C@H]4[C@H](O)[C@@H](O)[C@@H](O[C@H]5[C@H](O)[C@@H](O)[C@@H](O[C@H]6[C@H](O)[C@@H](O)[C@@H](O[C@H]7[C@H](O)[C@@H](O)[C@@H](O[C@H]1[C@H](O)[C@H]2O)O[C@@H]7CO)O[C@@H]6CO)O[C@@H]5CO)O[C@@H]4CO)O[C@@H]3CO | inactive | inactive | inactive |  | inactive | inactive | inactive | inactive | inactive |  |  | inactive | inactive | inactive |  |  |  |  |  | 
